A selection: hits, their analogues and other compounds. The true share with any hit is near 4.8%.
SMARCA2 activ: SMARCA2 function activation, primary screen. activation, % at 9.1 µM. AID 652017. 370,000 tested, 1% active. MG213 cells, MMTV-luciferase reporter, dexamethasone, overnight; in the data active = activation above about 7.8%;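 also: 0% = vehicle wells and 100% = reference activator wells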
DAX1 inh-1: blocks DAX1 repression of SF-1 activated StAR promoter | HEK293T StAR-luciferase reporter, SF-1/DAX-1 repression relief | inhibition, % at 6.8 µM | 370,000 tested, 1.1% active;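 active = inhibition above the mean over all tested compounds plus 3 SD, cut at about 3.6% in these data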;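 also: 0% = DAX-1 cells with DMSO and 100% = cells lacking DAX-1 with DMSO; higher inhibition means more luminescence from relief of DAX-1 repression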
ssDAF12 agonist: activates DAF-12 receptor from parasite S. stercoralis; 370,000 tested, 1% active; activation, % at 6.8 µM; AID 652126; HEK293 ssDAF-12/GRIP1 lit1-tk-luc reporter, luminescence; % of 3 µM dafachronic acid response;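 active = activation above the mean over all tested compounds plus 3 SD, cut at about 0.9% in these data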;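 also: 0% = DMSO-only wells and 100% = 3 µM delta7-dafachronic acid wells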
hgDAF12 agonist: agonists of H. glycines DAF-12 nuclear receptor. HEK293 GAL4-hgDAF12 UAS-luciferase reporter, agonist luminescence; normalized to butyrate control. activation, % at 6.8 µM. 370,000 tested, 1.8% active. AID 687014;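 active = activation above a cutoff set at the mean of all screened compounds plus 3 SD, cut at about 10% in these data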;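 also: 0% = DMSO wells and 100% = sodium butyrate wells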
hcDAF-12 act: H. contortus DAF-12 activation, primary screen | HEK293 hcDAF-12 lit1-tk-luc reporter, luminescence; 0% DMSO, 100% Δ7-dafachronic acid | AID 652067 | 370,000 tested, 1.4% active | activation, % at 6.8 µM;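 active = activation above the mean of all tested compounds plus 3 SD, cut at about 5.5% in these data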;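 also: 100% = response to 3 µM Δ7-dafachronic acid high control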
DAX1 inh-2: NR0B1 (DAX1) inhibition. P51843. HEK293 Gal4-DAX1 luciferase reporter, luminescence. inhibition, % at 6.75 µM. 340,000 tested, 0.99% active;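 active = inhibition above the mean over all tested compounds plus 3 SD, cut at about 4.2% in these data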;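 also: 0% = DAX1-transfected cells with DMSO and 100% = empty-vector control cells with DMSO; inhibition shows as a rise in luminescence from relieved DAX1 repression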
Target sequence (P51843 207-470 limits assumed): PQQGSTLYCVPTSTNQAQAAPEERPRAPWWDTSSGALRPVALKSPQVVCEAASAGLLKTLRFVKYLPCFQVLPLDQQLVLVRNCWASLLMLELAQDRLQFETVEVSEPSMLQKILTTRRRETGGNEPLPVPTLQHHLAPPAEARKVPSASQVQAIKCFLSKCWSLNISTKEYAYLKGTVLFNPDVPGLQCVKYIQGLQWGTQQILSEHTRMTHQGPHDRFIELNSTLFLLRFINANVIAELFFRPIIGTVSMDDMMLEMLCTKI
DAX1 conf: NR0B1 (human) inhibition, confirmation | 2,400 tested, 87% active | inhibition, % at 6.8 µM | HEK293T StAR-promoter luciferase reporter, SF-1/DAX-1 repression | shares compounds with DAX1 inh-1;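 active = inhibition above the average of every tested compound plus 3 SD, cut at about 3.8% in these data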;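 also: 0% = DAX-1 cells with DMSO and 100% = no DAX-1 control cells with DMSO; active compounds raise luminescence by relieving repression of the StAR reporter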
SF1 mutant ctr: counter-screen for DAX1 inhibitors: nonselective inhibitors with SF-1 AF2 mutant. inhibition, % at 6.8 µM. shares compounds with DAX1 inh-1. HEK293 StAR-luciferase, luminescence. AID 652136. 2,400 tested, 78% active;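 active = inhibition above the mean of all tested compounds plus 3 SD, cut at about 3% in these data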;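 also: 0% = DAX-1 transfected cells with DMSO and 100% = cells without DAX-1 with DMSO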
SMARCA2 act conf: SMARCA2 activation, confirmation screen. shares compounds with SMARCA2 activ. MG213 cells, MMTV-luciferase with dexamethasone, luminescence, overnight; MG213 cells expressing E1A, Rb sequestered; DMSO wells 0%, reference activator 100%. activation, % at 9.1 µM. 3,500 tested, 30% active. AID 652260;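 active = activation above its plate's cutoff, the mean activation of tested wells plus 3 SD, cut at about 7.9% in these data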
GAL4-VP16 Luc: counter-screen for SMARCA2 activators: GAL4-VP16 luciferase reporter activation. shares compounds with SMARCA2 activ. 3,500 tested, 41% active. activation, % at 9.1 µM. HEK293 GAL4-VP16 pG5luc reporter, luciferase luminescence; scaled: DMSO wells 0%, SAHA wells 100%;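 active = activation above the solvent-only control well mean plus 3 SD, averaged across control plates, cut at about 5.2% in these data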
LXRb hcDAF ctr: LXR-beta agonism as hcDAF-12 counter-screen | shares compounds with hcDAF-12 act | AID 743027 | HEK293 Gal4-LXR tk-luc reporter, luminescence, 24 h; normalized: DMSO 0%, positive control 100% | activation, % at 6.8 µM | 3,400 tested, under 10 active;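 active = mean percent activation of the reporter above a cutoff set as the average over tested compounds plus their standard deviation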
Target sequence (P55055 whole entry, looked up, the tested form may be a part): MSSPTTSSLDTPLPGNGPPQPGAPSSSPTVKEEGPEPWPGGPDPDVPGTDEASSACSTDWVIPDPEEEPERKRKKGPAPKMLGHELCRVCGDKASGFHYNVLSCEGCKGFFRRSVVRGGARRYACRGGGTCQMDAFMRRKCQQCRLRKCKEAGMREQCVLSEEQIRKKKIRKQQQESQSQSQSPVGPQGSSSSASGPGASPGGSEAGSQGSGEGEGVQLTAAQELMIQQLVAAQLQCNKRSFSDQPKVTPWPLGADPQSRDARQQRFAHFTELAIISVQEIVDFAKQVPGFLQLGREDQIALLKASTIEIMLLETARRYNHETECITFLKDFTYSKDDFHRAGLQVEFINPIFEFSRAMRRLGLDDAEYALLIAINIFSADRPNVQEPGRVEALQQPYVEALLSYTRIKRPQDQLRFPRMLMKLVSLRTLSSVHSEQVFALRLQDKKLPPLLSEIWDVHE
hcDAF12 ag: confirmation of H. contortus DAF-12 agonists; shares compounds with hcDAF-12 act; HEK293 hcDAF-12 lit1-tk-luc reporter, luminescence; % of Δ7-dafachronic acid response; activation, % at 6.8 µM; 3,400 tested, 61% active; AID 743032;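 active = mean activation across triplicate tests above the threshold derived from the earlier primary screen, cut at about 5.5% in these data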;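 also: 0% = DMSO only wells and 100% = 3 µM Δ7-dafachronic acid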
Numbers without * were called inactive; . = no result given.

SMILES	SMARCA2 activ	DAX1 inh-1	ssDAF12 agonist	hgDAF12 agonist	hcDAF-12 act	DAX1 inh-2	DAX1 conf	SF1 mutant ctr	SMARCA2 act conf	GAL4-VP16 Luc	others
CC(=O)c1ccc(-c2nnc(CCC(=O)N(C)Cc3cccc4cnccc34)o2)s1	-2	-1	-1	-1	-1	1	.	.	.	.
CCc1ccc(CN(C(=O)c2cc3ccccc3oc2=O)C2CCS(=O)(=O)C2)cc1 (configuration not stated)	3	2	0	10	4	2	.	.	.	.
CC(=O)NCCNc1nc2c(-c3cccc(C(F)(F)F)c3)nnn2c2ccccc12	1	1	0	-1	4	1	.	.	.	.
CC1(C)CC(NC(=O)c2ccc(Cl)cc2Cl)CC(C)(C)N1	-2	0	-1	-1	-3	3	.	.	.	.
Cc1cc(-c2nc3ccccc3s2)ccc1N	0	6.7*	3.1*	12*	15*	-3	10*	3.1*	.	.	LXRb hcDAF ctr=2;hcDAF12 ag=21*
O=C(Nc1ccc2c(c1)CCC2)c1ccc(F)cc1	7	5.7*	1	20*	6.7*	0	13*	5.4*	.	.	LXRb hcDAF ctr=2;hcDAF12 ag=6.6*
COc1ccc(C2NC(=S)NC3=C2CCCC3=C2SCCS2)cc1 (configuration not stated)	-5	88*	0	50*	7.9*	5.0*	13*	2	.	.	LXRb hcDAF ctr=0;hcDAF12 ag=2
O=c1[nH]c(COc2ccc(Cl)cc2Br)nc2ccccc12	4	7.1*	0	12*	8.7*	2	8.8*	8.9*	.	.	LXRb hcDAF ctr=1;hcDAF12 ag=3
Cc1ccc(NC(=O)NC2CC(=O)N(c3ccc4c(c3)OCCO4)C2)cc1F (configuration not stated)	0	0	-1	2	-1	0	.	.	.	.
COc1ccc(-c2nn(-c3ccccc3)cc2/C=C2/SC(=S)N(CCC(=O)O)C2=O)cc1	3	0	-1	4	-2	-1	.	.	.	.
Cc1cccc(/C=N/Nc2nncc3ccccc23)c1	12*	14*	1	18*	12*	0	12*	4.9*	14*	8.8*	LXRb hcDAF ctr=2;hcDAF12 ag=12*
O=C(O)CCC(=O)/C=C/c1ccccc1	1	-1	-1	1	-2	2	.	.	.	.
COc1ccc(N=Nc2cc(C)ccc2O)cc1	3	5.0*	0	25*	7.1*	1	15*	6.2*	.	.	LXRb hcDAF ctr=2;hcDAF12 ag=7.3*
COc1ccc(-c2noc(-c3ccoc3C)n2)cc1OC	4	2	0	3	2	3	.	.	.	.
O=C(Nc1nc2ccccc2[nH]1)c1ccc(F)cc1	3	5.3*	1.2*	13*	8.0*	-2	14*	8.9*	.	.	LXRb hcDAF ctr=1;hcDAF12 ag=5
O=[N+]([O-])c1ccc(NN=Cc2ccccc2)nc1	5	2	0	9	4	2	.	.	.	.
Oc1c(N=Nc2ccccc2)sc2ccccc12	5	5.5*	3.5*	13*	18*	3	19*	7.4*	.	.	LXRb hcDAF ctr=2;hcDAF12 ag=18*
COc1ccc(Nc2nc3cc(C)ccc3cc2C#N)cc1	-4	0	-1	-1	-1	-1	.	.	.	.
COc1cc(N/N=C/c2ccc(N(C)C)cc2)ncn1	3	10*	1	12*	11*	-2	12*	4.3*	.	.	LXRb hcDAF ctr=2;hcDAF12 ag=8.4*
Cc1cnc(Nc2nc3ccccc3o2)nc1C(=O)Nc1cccc(C(F)(F)F)c1	0	0	-1	2	-1	-1	.	.	.	.
O=c1oc2ccccc2cc1-c1nc2c(s1)CCCC2	6	5.0*	1	12*	10*	0	5.2*	-1	.	.	LXRb hcDAF ctr=1;hcDAF12 ag=14*
N#CCSc1ccc2nc(-c3ccccc3)cn2n1	5	7.1*	1.0*	7	7.5*	2	5.8*	4.7*	.	.	LXRb hcDAF ctr=1;hcDAF12 ag=8.1*
CSc1ccccc1OCc1cc(C(=O)N2CCSCC2)no1	13*	5.3*	-1	12*	5	2	5.4*	3.4*	9.6*	10*
CC(=O)N1CCN(C(=O)c2ccco2)CC1	-3	0	-1	3	-3	1	.	.	.	.
CC(C)CNC(=O)COc1ncnc2sccc12	0	0	-2	-2	-1	3	.	.	.	.
SMILES	SMARCA2 activ	DAX1 inh-1	ssDAF12 agonist	hgDAF12 agonist	hcDAF-12 act	DAX1 inh-2	DAX1 conf	SF1 mutant ctr	SMARCA2 act conf	GAL4-VP16 Luc	others
CC(C)Oc1ccc(C(=O)NC2=NCCS2)cc1	4	9.9*	0	22*	7.5*	0	14*	8.1*	.	.	LXRb hcDAF ctr=1;hcDAF12 ag=4
Cc1sc2nc(SCC(=O)Nc3ccc(Cl)c(C(=O)O)c3)[nH]c(=O)c2c1C	8.8*	6.0*	1	17*	5	1	12*	9.5*	9.2*	8.9*
CN(C(=O)c1cc2c(=O)n3ccccc3nc2n1C)C1CCCCC1	8.0*	10*	0	9	2	0	12*	6.3*	2	14*
Cc1ccccc1/C=N/NC(=O)c1sccc1C	1	6.2*	2.0*	27*	12*	2	15*	10*	.	.	LXRb hcDAF ctr=1;hcDAF12 ag=5
c1ccc(-c2csc(Nc3ccc4c(c3)OCCO4)n2)cc1	0	6.9*	3.1*	19*	15*	3	20*	7.0*	.	.	LXRb hcDAF ctr=2;hcDAF12 ag=16*
C=CCOc1ccc2nc(NC(=O)OC)[nH]c2c1	2	2	0	2	1	0	.	.	.	.
N#C/C(=C\c1ccco1)c1nc2ccccc2s1	6	5.1*	2.5*	17*	15*	4	14*	9.1*	.	.	LXRb hcDAF ctr=2;hcDAF12 ag=11*
COc1ccccc1NS(=O)(=O)c1cc(NC(=O)c2ccc(NC(C)=O)cc2)ccc1N1CCOCC1	18*	7.0*	-1	-4	-1	2	10*	0	16*	3
